The text below walks through data of PubChem BioAssay (NCI).

SMILES strings stand for the structures. About 83,000 compounds went through this panel and 20% of them were active in at least one assay; those are over-represented in the sample as a whole.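 Values shown are percent growth following 48 h exposure of cells in 96-well plates to a single concentration of compound; below 10 was considered active.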 A number with no mark means an inactive call. Active and inactive are the calls of the source.

The assay has as its system NCI-H322M lung. Nature of the assay: NCI-60 one-dose screen, 48 h (100 = growth as untreated, 0 = no growth, -100 = all killed). The note with it: 10 µM unless noted. The protocol:
Growth inhibition of the NCI-H322M human Non-Small Cell Lung tumor cell line is measured as a screen for anti-cancer activity. Cells are grown in 96 well plates and exposed to the test compound for 48 hours. Compounds are tested at a single concentration, which is 10^-5 M for most compounds. The reported endpoint is percent growth (GI% or GIPRCNT), where numbers from 0 - 100% represent growth inhibition, and numbers from -100% - 0 represent cell death. For example, a value of 40 represents 60% growth inhibition. A value of 0 means no net growth occurred over the course of the experiment. A value of -40 indicates 40% of cells at the beginning of the experiment died by the end of the experiment. A value of -100 means all cells are dead at the end of the experiment.
NCI-60 Human Tumor Cell Lines Screen was performed using the standard one-dose NCI protocol, which is described in more detail at https://dtp.cancer.gov/discovery_development/nci-60/default.htm.
Compounds with GIPRCNT values below 10 were considered active. Activity score was based on GIPRCNT using the following formula: […]
Score is 0 for GIPRCNT values of 100 or above, 50 for GIPRCNT values of 0, and 100 for GIPRCNT values of -100.
As for `CCN(CC)C(=O)O/N=C(/C)c1ccccc1`, the growth is 102%.
Consider `CCCCCCCCCCCC1=NC(C)(C)CN1CCO`, for which the growth is 87.7%.
Take `COc1cc(C2CC(c3ccccc3)=NN2C=O)ccc1Oc1ccnc2cc(Cl)ccc12` (stereo not given): the growth was 100%.
As to `COc1cc(OC)cc(-c2ccc(-c3ccc(C(=N)N)s3)s2)c1`, the growth is -86.7% (active).
Consider `CCOC(=O)C(CCCCC(NC(C)=O)(C(=O)OCC)C(=O)OCC)(NC(C)=O)C(=O)OCC`, for which the growth was 105%.
Take `CC(=O)N1N=C(C2C(=O)N(C)C(=O)N(C)C2=O)CC1c1ccccc1C(=O)O` (stereo not given): the growth is 97.1%.
For the compound `CC(=O)O[C@@H]1CC2C(C)(C)CCCC2(C)C2=C1C(=O)C(C(C)C)=CC2=O` (stereo not given in full), the growth was -19.1% (active).
Next, `c1ccc2oc(-c3cnc4nonc4n3)cc2c1`: 87.7%; `COc1ccc2c(c1)N(Cc1ccc(Cl)cc1)CCC2N1CCCC1=O` (stereo not given): 39.9%; `Nc1c(N)c2ccccc2c2ccccc12`: 115%.
In the case of `C[Si](C)(C)C(c1ccccc1)c1ccccc1`, the growth is 105%.
On to `COc1ccc(C(=O)OC2C(OC3C(O)COC(O[C@H]4C[C@H]5[C@@H]6CC=C7C[C@@H](O)CC[C@]7(C)[C@H]6CC[C@]5(C)[C@H]4[C@H](C)C(=O)CCC(C)C)C3OC(=O)C(C)C)OCC(O)C2O)cc1` (stereo not given in full), for which the growth was 58.6%.
`CC(C)(C)c1nn(-c2ccccc2)c2c1C(=O)CSC(c1ccccc1Cl)N2` (stereo not given): the growth is 35.1%.
For `CCCCCCCCCCCC1=NC(C)(C)CN1C(C)C`, the growth is 97.7%.
Next, `COc1cccc(N2CCN(c3ncnc4cc[nH]c34)CC2)c1`: 94%; `C=C1C(=O)O[C@H]2[C@H]1CC/C(COC(=O)NCc1cccc(OC)c1)=C\CC[C@@]1(C)O[C@@H]21`: 90.6%; `COc1cc(OC)c2sc(-c3ccc(-n4cncc4-c4ccc(OC)c(N)c4)cc3)nc2c1`: 105%.
`CCN(CC)c1ccc(/C=N/N=C(N)N)cc1`: the growth was 87.7%.
Consider `CC(=O)Nc1ccc(/C=N/N2CCCCCC2)cc1`, for which the growth is 101%.
In the case of `ClC1(Cl)C2CCCCCCC21` (stereo not given), the growth is 109%.
Regarding `C=C1C(=O)O[C@H]2[C@H]1CC/C(COC(=O)NCc1cn(C)c3ccccc13)=C\CC[C@@]1(C)O[C@@H]21`, the growth is 80.6%.
To `CS(=O)(=O)c1ccc(C(=O)Nc2ccc(Cl)c(-c3ccccn3)c2)c(Cl)c1` belongs 52%.
For the compound `CC1=CC(=O)OC1C/C=C(\C)CCC1[C@@]2(C)CCC[C@@](C)(C(=O)O)C2CC[C@@]1(C)O` (stereo not given in full), the growth was 55%.
Next, `COc1ncnc2[nH]cc(CN3CCN(c4ccc(F)cc4)CC3)c12`: 107%; `CS(=O)(=O)c1ccc(C(=O)N/N=C/c2cccc3ccccc23)cc1`: 93.9%; `C=C(C)[C@@H]1CC[C@]2(C(=O)NC(COC(=O)C(Cl)Cl)(COC(=O)C(Cl)Cl)COC(=O)C(Cl)Cl)CC[C@]3(C)[C@H](CC[C@@H]4[C@@]5(C)CC[C@H](OC(C)=O)C(C)(C)[C@@H]5CC[C@]43C)[C@@H]12`: 88.8%.
As for `COc1cc2c(=O)n(CCCN(C)C)c3c4cc[nH]c4ncc3c2cc1OC`, the growth is 42.6%.
Consider `CCOC(=O)N1C2CCC(C2)N1C(=O)OCC`, for which the growth is 115%.
`COc1cc(C2CC(c3ccc(Cl)cc3)=NN2C(C)=O)ccc1Oc1nc2c(c(=O)n(C)c(=O)n2C)n1C` (stereo not given): the growth is 72.9%.
As to `COC(=O)CSc1ccc(Cl)cc1`, the growth is 102%.
Regarding `COc1ccc(C(=O)N2N=C(c3ccc(F)cc3)CC2c2cn(-c3ccccc3)nc2-c2ccccc2)cc1` (stereo not given), the growth is 80%.
Next, `COc1ccc(Cl)cc1Nc1nc(C(F)(F)F)ccc1C(=O)NN`: 4.64% (active); `c1cc(C2CCCCC2)ccc1-c1cnc2nonc2n1`: 50.1%; `Cc1ccc(C)c(NC(=O)c2sc3c(=O)[nH]cnc3c2C)c1`: 103%.
Next, `CC(=O)Oc1ccccc1C(=O)Nc1ncc([N+](=O)[O-])s1`: 10.8%.
As for `COc1ccc2[nH]cc(C3(c4c[nH]c5ccc(OC)cc45)C(=O)Nc4ccc(F)cc43)c2c1`, the growth was 98.1%.
In the case of `O=S1(=O)NCCCN1CCNc1nccc(-c2c(-c3cccc(O)c3)nc3sccn23)n1`, the growth is 85.1%.
For `CNC(=O)c1c(NC(=O)c2cccc(C(F)(F)F)c2)sc2c1CCC(=O)C2`, the growth is 15.4%.
For `CC(=O)Oc1c(Cl)c(Cl)c(Cl)c(Cl)c1Cl`, the growth is 92.3%.
As for `COc1ccc(C(=O)OC2C(OC3C(O)COC(O[C@H]4C[C@H]5[C@@H]6CC=C7C[C@@H](O)CC[C@]7(C)[C@H]6CC[C@]5(C)[C@H]4[C@H](C)C(=O)CCC(C)C)C3OC(N)=O)OCC(O)C2O)cc1` (stereo not given in full), the growth was 53.7%.
